The values that follow come from the supplement of paper PMC12350171.

Where a name gives a salt, the structure may show the parent alone. Values without a mark were called inactive.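 How the source made its calls: active = AUC significantly below DMSO controls by Student t-fit with adjusted P under 0.01; inactive = not significantly reduced.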

The assay concerns Haemophilus parainfluenzae. Briefly: growth AUC normalised to DMSO control (fraction of control); higher = less growth inhibition, active = hit call of the paper. The settings on record: 20 µM. In outline: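 Pathogens passaged twice anaerobically were inoculated at a starting OD578 of 0.01 into pre-reduced mGAM plates with drug at 20 μM and 1% DMSO, sealed with breathable membranes. Haemophilus parainfluenzae medium was supplemented with hemin and NAD. OD578 was read hourly for 24 h, with three biological replicates. Growth-curve AUC was computed by the trapezoidal rule up to the exponential-to-stationary transition and normalised to DMSO controls on the same plate.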
For the molecule `COc1ccc(C2CNC(=O)C2)cc1OC1CCCC1` (centres undefined) [Rolipram], the “growth AUC normalised to DMSO control” value is 0.952.
The result for `CCC1(C)CC(=O)NC1=O` (centres undefined) [Ethosuximide] reads 1.06.
Regarding `O=C(Nc1cccc2c(=O)cc(-c3nnn[nH]3)oc12)c1ccc(OCCCCc2ccccc2)cc1` [Pranlukast], the “growth AUC normalised to DMSO control” value was 0.996.
In the case of `CC(C)(S)C(N)C(=O)O` (racemic) [D,L-Penicillamine] it was 0.981; in that of `CN(C)CCN(Cc1ccccc1)c1ccccn1` [Tripelennamine hydrochloride], 1.01.
Consider `N=C(N)N/N=C/c1c(Cl)cccc1Cl` [Guanabenz acetate], for which the “growth AUC normalised to DMSO control” value is 0.972.
In the case of `CC(=O)O[C@]1(C(C)=O)CC[C@H]2[C@@H]3C=C(Cl)C4=CC(=O)CC[C@]4(C)[C@H]3CC[C@@]21C` [Chlormadinone acetate] it was 1.01; in that of `COc1ccc([C@@H]2Sc3ccccc3N(CCN(C)C)C(=O)[C@@H]2OC(C)=O)cc1` [Diltiazem hydrochloride], 0.988.
Regarding `CN(Cc1ccc(C(C)(C)C)cc1)Cc1cccc2ccccc12` [Butenafine hydrochloride], the “growth AUC normalised to DMSO control” value was 0.913.
In the case of `NS(=O)(=O)c1cc2c(cc1C(F)(F)F)NC(Cc1ccccc1)NS2(=O)=O` (centres undefined) [Bendroflumethiazide] it was 1.02.
As for `CC(C)n1c(/C=C/C(O)CC(O)CC(=O)O)c(-c2ccc(F)cc2)c2ccccc21` (centres undefined) [Fluvastatin sodium salt], the “growth AUC normalised to DMSO control” value is 1.
The result for `CC(=O)OC(C)C[N+](C)(C)C` (centres undefined) [Methacholine chloride] reads 0.979; that for `CC(C)(O)c1ccccc1CC[C@@H](SCC1(CC(=O)O)CC1)c1cccc(/C=C/c2ccc3ccc(Cl)cc3n2)c1` [Montelukast], 0.964.
In the case of `CCc1oc2ccccc2c1C(=O)c1cc(Br)c(O)c(Br)c1` [Benzbromarone] it was 0.987; in that of `CN(C)CCn1nnnc1SCC1=C(C(=O)O)N2C(=O)[C@@H](NC(=O)Cc3csc(N)n3)[C@H]2SC1` [Cefotiam hydrochloride], 0.0401 (active).
As to `CCCCN(CCCC)CCC(O)c1cc2c(Cl)cc(Cl)cc2c2cc(C(F)(F)F)ccc12` (centres undefined) [Halofantrine hydrochloride], the “growth AUC normalised to DMSO control” value is 1.06.
As for `COc1ccccc1OCCNCC(O)COc1cccc2[nH]c3ccccc3c12` (centres undefined) [Carvedilol], the “growth AUC normalised to DMSO control” value was 0.963.
The result for `Clc1ccc2c(c1)CCc1cccnc1C2=C1CCNCC1` [Desloratadine] reads 1.03.
Take `CC=C(C)C(=O)OC1C(OC(C)=O)C2(CO)C(O)CC3(C)C(=CCC4C5(C)CCC(OC6OC(C(=O)O)C(OC7OC(CO)C(O)C(O)C7O)C(O)C6OC6OC(CO)C(O)C(O)C6O)C(C)(CO)C5CCC43C)C2CC1(C)C` (stereo not drawn) [Beta-Escin]: the “growth AUC normalised to DMSO control” value is 1.01.
The result for `CCOC(=O)c1ccc(OC(=O)CCCCCNC(=N)N)cc1` [Gabexate mesilate] reads 0.919; that for `CCOC(=O)O[C@]1(C(=O)COC(=O)CC)CC[C@H]2[C@@H]3CCC4=CC(=O)C=C[C@]4(C)[C@H]3[C@@H](O)C[C@@]21C` [Prednicarbate], 1.16; that for `CCOc1ccc2c(c1)C(C)=CC(C)(C)N2` [Ethoxyquin], 0.94.
For the molecule `CC1CCc2c(N3CCC(O)CC3)c(F)cc3c(=O)c(C(=O)O)cn1c23` (centres undefined) [Nadifloxacin], the “growth AUC normalised to DMSO control” value was 0.0309 (active).
Turning to `CCC1NC(=O)c2cc(S(N)(=O)=O)c(Cl)cc2N1` (centres undefined) [Quinethazone], the “growth AUC normalised to DMSO control” value was 1.16.
As for `NCCc1ccc(O)c(O)c1` [Dopamine hydrochloride], the “growth AUC normalised to DMSO control” value was 1.07.
As to `CN(C)CCOC(C)(c1ccccc1)c1ccccn1` (centres undefined) [Doxylamine succinate], the “growth AUC normalised to DMSO control” value is 0.989.
As for `Cc1cc2cc3c(C)cc(=O)oc3c(C)c2o1` [Trioxsalen], the “growth AUC normalised to DMSO control” value was 1.02.
Consider `CC(C)c1c(C(=O)Nc2ccccc2)c(-c2ccccc2)c(-c2ccc(F)cc2)n1CC[C@@H](O)C[C@@H](O)CC(=O)O` [Atorvastatin], for which the “growth AUC normalised to DMSO control” value was 0.996.
For `CC(=O)Oc1cccc2c1C(=O)c1c(OC(C)=O)cc(C(=O)O)cc1C2=O` [Diacerein], the “growth AUC normalised to DMSO control” value is 0.779 (active).
In the case of `Nc1ccc(S(=O)(=O)c2ccc(N)cc2)cc1` [Dapsone] it was 1; in that of `CN[C@H]1CC[C@@H](c2ccc(Cl)c(Cl)c2)c2ccccc21` [Sertraline], 0.929.
In the case of `CC(NCCc1ccc(O)cc1)C(O)c1ccc(O)cc1` (centres undefined) [Ritodrine hydrochloride] it was 1; in that of `CC(C)C(=O)Nc1ccc([N+](=O)[O-])c(C(F)(F)F)c1` [Flutamide], 1.09.
The result for `CNNCc1ccc(C(=O)NC(C)C)cc1` [Procarbazine hydrochloride] reads 0.995.
Consider `CCOC(=O)C1=C[C@]2(CC)CCCN3CCc4c(n1c1ccccc41)[C@@H]32` [Vinpocetine], for which the “growth AUC normalised to DMSO control” value is 0.845.
Take `CN1CCN(C2=Nc3ccccc3Oc3ccc(Cl)cc32)CC1` [Loxapine succinate]: the “growth AUC normalised to DMSO control” value was 0.969.
In the case of `CC(C)(Oc1ccc(CCNC(=O)c2ccc(Cl)cc2)cc1)C(=O)O` [Bezafibrate] it was 0.984; in that of `O=C(N[C@H](CO)[C@H](O)c1ccc([N+](=O)[O-])cc1)C(Cl)Cl` [Chloramphenicol], 0.0445 (active); in that of `CN1CCCC(n2nc(Cc3ccc(Cl)cc3)c3ccccc3c2=O)CC1` (centres undefined) [Azelastine hydrochloride], 0.994.
